Several values for one entry are separate records, joined by “and”; a condition that tells them apart may be missing. Equal entries are not always repeated. Results filed as inconclusive are left out. Activity calls are given as the source filed them. Unless noted, the call rests on the fitted dose curve; in most records, active means well fitted curve in the direction sought with a large enough effect in the repeat runs; inconclusive means weak or mixed curves; inactive means no such curve, though single readings can be large; an effect the other way counts as inactive or inconclusive.
Legend:
[1] = qHTS assay to identify small molecule agonists of the estrogen related receptor (ERR) signaling pathway from Tox21 library (AID 1224849; calls by dose curve; further: nearly all actives have a fitted effect of over 15% in size); settings: ERR reporter cell line, ONE-Glo luciferase, 18 h
Procedure, shortened: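 Luminescent agonist read-out (One-Glo, 30-minute room-temperature incubation) following 18-hour compound treatment at 37 C of the ERR cell line, which had been plated 6 hours before dosing.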

[2] = qHTS assay to identify small molecule agonists of the hypoxia (HIF-1) signaling pathway - cell viability counter screen (AID 1224844; calls by dose curve; further: nearly all actives have a fitted effect of over 50% in size); settings: HRE-bla ME-180 viability, CellTiter-Glo luminescence, 17 h; series mostly up to 76.8 µM
Procedure, shortened: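 Cytotoxicity measured by CellTiter-Glo ATP luminescence in the wells also read for beta-lactamase signal. Cells were HRE-bla ME-180 (2,000/well, 0.5% dialyzed FBS), exposed to compounds for 17 h at 37C.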

[3] = qHTS assay to identify small molecule agonists of H2AX (AID 1224845; active means well fitted activation curve with a large enough effect in the signal ratio in the repeat runs, not every such curve was filed as active; the % refers to the signal ratio); settings: CHO-K1 phospho-H2AX Ser139 HTRF, 3 h; series mostly up to 154 µM
Procedure, shortened: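 Phospho-H2AX Ser139 measured by HTRF (ex 320 nm; em 665 and 620 nm) after 24 hr antibody incubation. Compounds, 15 concentrations, 0.76% DMSO, were applied to CHO-K1 cells for 3hr at 37C before lysis.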

[4] = qHTS assay to identify small molecule antagonists of the estrogen related receptor (ERR) signaling pathway from Tox21 library (AID 1224848); settings: ERR reporter cell line, luciferase antagonist mode, 18 h; series mostly up to 92.4 µM; further: nearly all actives have a fitted effect of over 50% in size
Procedure, shortened: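 Luciferase luminescence (ONE-Glo, 30 min room temperature) was the read-out. Cells of the NTP-supplied ERR line, 2,000 per well, were given 6 h at 37 C before compound addition in DMSO and 18 h exposure at 37 C.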

[5] = qHTS RealTime-Glo MT Cell Viability Assay in HepG2 cells - 24 hour (AID 1224867); settings: RealTime-Glo luminescence; series mostly up to 76.8 µM; further: nearly all actives have a fitted effect of over 50% in size
Procedure, shortened: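 Cell number in HepG2 cultures estimated from NanoLuc luminescence generated by metabolic reduction of a prosubstrate by living cells. The homogeneous, nonlytic format allowed repeated reads at 0, 8, 16, 24, 32 and 40 h of compound exposure.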

[6] = qHTS RealTime-Glo MT Cell Viability Assay in HEK293 cells - 32 hour (AID 1224868); settings: RealTime-Glo luminescence; series mostly up to 76.8 µM; further: top concentration of the series differs between compounds; nearly all actives have a fitted effect of over 50% in size
Procedure, shortened: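 Homogeneous bioluminescent viability format in HEK293 cells (600 cells/well). Following 5 h at 37 C/5% CO2, 23 nL compound was pintooled; the signal was measured repeatedly during 40 h incubation.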

[7] = A CellTox Green Cytotoxicity Assay to monitor cytotoxicity in HEK293 cells - 0 hour (AID 1224869); settings: CellTox Green fluorescence; series mostly up to 76.8 µM; further: nearly all actives have a fitted effect of over 50% in size
Procedure, shortened: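 Fluorescence from a DNA-binding dye excluded by viable cells was measured repeatedly in the same HEK293 wells (600 cells/well) during continuous compound exposure at 37 C. Each assay gives one read point: 0, 8, 16, 24, 32 or 40 h.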

[8] = qHTS RealTime-Glo MT Cell Viability Assay in HepG2 cells - 40 hour (AID 1224870); settings: RealTime-Glo luminescence; series mostly up to 76.8 µM; further: nearly all actives have a fitted effect of over 50% in size
Procedure, shortened: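 Real-time viability: cells seeded at 600 per well together with NanoLuc and cell-permeant prosubstrate, compounds added after 5 h incubation. Luminescence tracked at 0, 8, 16, 24, 32 and 40 h of exposure.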

[9] = qHTS assay to identify small molecule agonists of H2AX - cell viability counter screen (AID 1224847; calls by dose curve; further: top concentration of the series differs between compounds; nearly all actives have a fitted effect of over 30% in size); settings: CHO-K1 viability, CellTiter-Glo luminescence, 3 h; series mostly up to 154 µM
Procedure, shortened: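 Wild-type CHO-K1 cells (10% FBS medium) were plated overnight at 37C, exposed to compounds at 15 concentrations for 3 hr at 37C (0.76% DMSO final), and viability was read as CellTiter-Glo luminescence after 30 min at room temperature.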

[10] = qHTS assay to identify small molecule agonists of the hypoxia (HIF-1) signaling pathway (AID 1224846; active means well fitted activation curve with a large enough effect in the signal ratio in the repeat runs, not every such curve was filed as active; the % refers to the signal ratio); settings: HRE-bla ME-180 cells, beta-lactamase ratio, 17 h; series mostly up to 76.8 µM
Procedure, shortened: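 Compounds added to ME-180 cells carrying hypoxia-response-element beta-lactamase reporter (0.5% dialyzed FBS, 5 h preplating), 17 h at 37C; agonist activity detected by CCF4-AM B/G FRET read-out.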
On the % scale 0 is the no-effect control and ±100 the full control effect.

CC(O)CO (configuration not stated)
inactive: activity change, positive = activation ([1]; at 8.39 µM (top of the series)) -3.08%

Nc1ccc(S(=O)(=O)Nc2nccs2)cc1
inactive: Potency [2] | outcome [3] | Potency [4] | activity change, positive = activation ([1]; at 42.5 µM (top of the series)) 5.51% | activity change, positive = activation ([1]; at 92.4 µM (top of the series)) -7.05% and 5.21% and 6.11% | Potency [5] | Potency [6] | outcome [7] | Potency [8]

Nc1ccn([C@H]2CC[C@@H](CO)O2)c(=O)n1
inactive: Potency [2] | outcome [3] | outcome [9] | Potency [5] | Potency [6] | outcome [7] | Potency [8]

CCCC(O)C(CC)CO (configuration not stated)
inactive: Potency [2] | outcome [3] | outcome [10] | Potency [5] | Potency [6] | outcome [7] | Potency [8]

Cc1ccc(O)cc1
inactive: Potency [2] | outcome [3] | outcome [9] | Potency [5] | Potency [6] | outcome [7] | Potency [8]

CCCNC(=O)NS(=O)(=O)c1ccc(Cl)cc1
inactive: Potency [2] | outcome [3] | outcome [10] | Potency [5] | Potency [6] | outcome [7] | Potency [8]

CCCN(CCC)S(=O)(=O)c1ccc(C(=O)O)cc1
inactive: Potency [2] | outcome [3] | Potency [4] | activity change, positive = activation ([1]; at 42.5 µM (top of the series)) 3.98% | activity change, positive = activation ([1]; at 92.4 µM (top of the series)) -17.4% and 3.56% | Potency [5] | Potency [6] | outcome [7] | Potency [8]

NC(=O)c1cnccn1
inactive: Potency [2] | outcome [3] | Potency [4] | activity change, positive = activation ([1]; at 42.5 µM (top of the series)) 4.26% | activity change, positive = activation ([1]; at 92.4 µM (top of the series)) -0.224% and -0.902% | Potency [5] | Potency [6] | outcome [7] | Potency [8]

CCCCCCCCCCCCCCCC(=O)O
inactive: Potency [2] | outcome [3] | outcome [10] | Potency [5] | Potency [6] | outcome [7] | Potency [8]

Cc1cc(=O)n(-c2ccccc2)n1C
inactive: Potency [2] | outcome [3] | outcome [9] | Potency [4] | activity change, positive = activation ([1]; at 42.5 µM (top of the series)) 4.6% | activity change, positive = activation ([1]; at 92.4 µM (top of the series)) 1.91% and 2.64% | Potency [5] | Potency [6] | outcome [7] | Potency [8]

COc1ccc2[nH]cc(CCNC(C)=O)c2c1
inactive: Potency [2] | outcome [3] | outcome [9] | Potency [4] | activity change, positive = activation ([1]; at 42.5 µM (top of the series)) 6.1% | activity change, positive = activation ([1]; at 92.4 µM (top of the series)) 9.68% and -2.51% | Potency [5] | Potency [6] | outcome [7] | Potency [8]

OC(Cn1cncn1)(Cn1cncn1)c1ccc(F)cc1F
inactive: Potency [2] | outcome [10] | Potency [4] | activity change, positive = activation ([1]; at 42.5 µM (top of the series)) 4.61% | activity change, positive = activation ([1]; at 92.4 µM (top of the series)) 8.25% and 5.79% | Potency [5] | Potency [6] | outcome [7] | Potency [8]

Nc1ccc(S(=O)(=O)c2ccc(N)cc2)cc1
inactive: Potency [2] | outcome [3] | Potency [5] | Potency [6] | outcome [7] | Potency [8]

Cc1ccccc1C(OCCN(C)C)c1ccccc1 (configuration not stated)
inactive: Potency [2] | outcome [3] | outcome [9] | Potency [4] | activity change, positive = activation ([1]; at 42.5 µM (top of the series)) 0.836% | activity change, positive = activation ([1]; at 92.4 µM (top of the series)) 0.151% and 0.194% | Potency [5] | Potency [6] | outcome [7] | Potency [8]

Cc1noc(NS(=O)(=O)c2ccc(N)cc2)c1C
inactive: Potency [2] | outcome [3] | outcome [10] | Potency [5] | Potency [6] | outcome [7] | Potency [8]

Cc1ccc(C)c(OCCCC(C)(C)C(=O)O)c1
inactive: Potency [2] | outcome [3] | Potency [5] | Potency [6] | outcome [7] | Potency [8]

NNC(=O)c1ccncc1
inactive: Potency [2] | outcome [3] | Potency [4] | activity change, positive = activation ([1]; at 42.5 µM (top of the series)) -2.18% and 2.7% | activity change, positive = activation ([1]; at 92.4 µM (top of the series)) -1.91% | Potency [5] | Potency [6] | outcome [7] | Potency [8]

CCC1(c2ccccc2)C(=O)NCNC1=O
inactive: Potency [2] | outcome [3] | outcome [9] | Potency [5] | Potency [6] | outcome [7] | Potency [8]

Reference: PubChem BioAssay (Tox21)
